Measurements as given in PubChem BioAssay AID504453 (The Scripps Research Institute Molecular Screening Center, 2011).
Results with a measured potency or affinity are listed apart. Values without a mark were called inactive. The rule behind the calls is not given here.

molecular target: Peroxisome proliferator-activated receptor gamma (Homo sapiens) (UniProt P37231); test: competitive ligand displacement at PPARg – biochemical, fluorescence polarization, PolarScreen, PPARg partial agonist project, dose response (AID 504453); details: PPARg ligand-binding domain, fluorescence polarization competition; series mostly up to 10 µM; fold change, lower = more binding: at the top concentration
Sequence (P37231 232-505 limits assumed): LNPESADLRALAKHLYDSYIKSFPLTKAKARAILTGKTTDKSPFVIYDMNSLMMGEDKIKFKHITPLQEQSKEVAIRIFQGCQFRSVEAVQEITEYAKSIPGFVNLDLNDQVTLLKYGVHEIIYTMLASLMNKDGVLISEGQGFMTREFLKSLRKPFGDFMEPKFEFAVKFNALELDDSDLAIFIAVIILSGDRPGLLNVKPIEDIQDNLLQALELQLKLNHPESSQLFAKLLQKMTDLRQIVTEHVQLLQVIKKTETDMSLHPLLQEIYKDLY

Structure (SMILES)	fold change, lower = more binding [fold]
O=C(C1=C(O)C(=O)N(c2nc3ccc(Cl)cc3s2)C1c1ccco1)c1ccco1 (stereo unspecified)	1
COc1ccc2c(c1)c(=O)c(C(=O)c1ccc(F)cc1)cn2CC(=O)Nc1ccc(F)cc1	1
COc1cccc(Cn2nc3c4cc(F)ccc4n(Cc4ccc(F)cc4)cc-3c2=O)c1	1.03
CCOc1ccc(C2c3[nH]c4ccccc4c3CCN2Cc2cccn2-c2ncccn2)cc1 (stereo unspecified)	0.98
COc1ccc2c(c1)c(=O)c(C(=O)c1ccc(C)cc1)cn2CC(=O)Nc1ccc(F)cc1	0.99
COc1ccccc1-n1cc(C(=O)c2cc(Cl)ccc2O)cc(C#N)c1=O	1
COc1ccccc1N1C(=O)C2C(C(=O)c3ccccc3)=NN(c3ccc(C)cc3)C2C1=O (stereo unspecified)	0.99
O=C(CSc1nc(=O)n(CCN2CCOCC2)c2c1CCCC2)Nc1cccc([N+](=O)[O-])c1	1.02
Cc1cc(C(=O)CN2C(=O)C(=O)N(Cc3ccccc3)C2=O)c(C)n1-c1ccc2c(c1)OCCO2	1
O=C(Nc1ccccc1Cl)C(=O)c1cn(CC(=O)N2CCOCC2)c2ccccc12	0.99
CN1CCN(S(=O)(=O)c2ccc(Sc3nc4ccccc4[nH]3)c3nsnc23)CC1	1.01
